According to PubChem BioAssay (NCATS):
Records with an inconclusive call do not appear. Activity calls are given as the source filed them. Calls follow the shape of the dose curve; as a rule, active = well fitted cell-killing curve with a large enough effect; inconclusive = small, poorly fitted or top-dose-only effect; inactive = flat fitted curve, though single readings scatter.

Test: Cell Viability - LYMP2-023 (AID 975); also: nearly all actives have a fitted effect of over 55% in size;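 as to activity change, negative = cytotoxicity: plate controls were DMSO only for no effect and 92 µM tetraoctylammonium bromide control for full effect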
Settings: LYMP2-023 lymphoblastoid cell viability; series mostly up to 92.2 µM; activity change, negative = cytotoxicity: at the top concentration
Excerpt: NIH Chemical Genomics Center [NCGC]
NIH Molecular Libraries Screening Centers Network [MLSCN]
National Institutes of Environmental Health Sciences [NIEHS]
National Toxicology Program [NTP]
We have developed a 1536-well cell-based assay for quantitative high throughput screening (qHTS) against a number of cell lines to determine in vitro cytotoxicity of small molecules. This particular assay uses a human lymphoblastoid cell line (LYMP2-023) purchased from Coriell Institute for Medical Research.
NCGC Assay Protocol Summary:
The CellTiter-Glo luminescent cell viability assay (Promega) is a homogeneous method to measure the number of viable cells in culture. The end point readout of this assay is based on quantitation of intracellular ATP, an indicator of metabolic activity, using the luciferase reaction. Luciferase catalyzes the oxidation of beetle Luciferin to oxyluciferin and light in the presence of ATP. The luminescent signal is proportional to amount of ATP present.
Using the CellTiter-Glo luminescent cell viability assay, the amount of cellular ATP was measured in the lymphoblastoid cell line with complete culture medium following compound treatment for 24 hours. The assay was performed in opaque white Kalypsys 1536-well plates. In the screen, tetraoctylammonium bromide was used as positive control. Library compounds were measured for their ability to cause acute toxicity in the cell line, as reflected by a decrease in intracellular ATP levels, in a concentration-dependent manner. […] AC50 values were determined from concentration-response data modeled with the standard Hill equation.
qHTS protocol for CellTiter Glo lymphoblastoid cellular assay
[Step] [Parameter] [Value] [Description]
1. Reagent; 5 uL; 2500 lymphoblastoid cells/well
2. Time; 5 hr; 37 C incubation
4. Controls; 23 nL; Tetraoctylammonium bromide 6.4pM to 92 uM
5. Time; 24 hr; 37 C incubation
6. Reagent; 5 uL; CellTiter Glo reagent
7. Time; 30 min; Room Temperature
8. Detection; Luminescence; Viewlux plate reader
Keywords: cell viability, cytotoxicity, lymphoblastoid cell line, luminescence, NTPHTS, NTPHTS_NCGC, NIEHS, DSSTox, MLSMR, MLSCN, NIH Roadmap, qHTS, NCGC
Potency is read from the fitted curve at half-maximal effect.

| Compound | Potency | activity change, negative = cytotoxicity |
| --- | --- | --- |
| N[C@@H](Cc1ccc(N(CCCl)CCCl)cc1)C(=O)O | 39.8 µM (active) |  |
| Oc1ccccc1-c1ccccc1 |  | -4.65% (inactive) |
| CC(COc1ccccc1)N(CCCl)Cc1ccccc1 (stereo unspecified) | 50.1 µM (active) |  |
| Oc1cccc2cccnc12 | 25.1 µM (active) |  |
| CCCC(C)(COC(N)=O)COC(=O)NC(C)C (stereo unspecified) |  | 6.52% (inactive) |
| Oc1ccc(Cl)cc1Cc1ccccc1 |  | -1.36% (inactive) |
| c1ccc2c(c1)Nc1ccccc1S2 |  | -3.21% (inactive) |
| CCOP(=S)(OCC)Oc1cc(C)nc(C(C)C)n1 |  | 3.4% (inactive) |
| CNCC(O)c1ccc(O)cc1 (stereo unspecified) |  | -2.94% (inactive) |
| NCC(O)c1ccc(O)cc1 (stereo unspecified) |  | -3.47% (inactive) |
| OCCOc1ccccc1 |  | -6.24% (inactive) |
